# Pol kappa inh = DNA polymerase kappa (human) inhibition; purified Pol kappa, fluorescent DNA synthesis assay, 10 min; Potency, µM (top dose mostly 107 µM), without a hit: at the highest dose activity, negative = inhibition, most hits filed as inhibitors; hit rate 0.53% among 400,000; AID 588579; further: potency means the concentration at half of the fitted maximal effect; on the % scale 0 is the no-effect control and ±100 the full control effect
#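 10 nM Pol kappa was preincubated with compounds for 15 min at room temperature. Reaction started with 50 nM (final) substrate. Fluorescence read kinetically at 0 and 10 min.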
# PI5P4Ka inh = PI5P4K alpha (human) kinase inhibition. max response, %. P48426. AID 652105. hit rate 1.2% among 330,000. PI5P4Kalpha enzyme, ADP-Glo luminescence, 60 min; active compounds read low; active means max response of -50% or lower; inconclusive means between -30% and -50%; inactive means -30% or higher; further: value at the top dose of about 77 µM; on the % scale 0 is the no-effect control and ±100 the full control effect
#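 Enzyme plus substrate dispensed, test compounds pinned in, then ATP (5 microM final) added. After 60 min at RT, ADP-Glo reagent 1 for 45 min and reagent 2 for 30 min preceded luminescence imaging.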
# Pol eta inh = DNA polymerase eta (human) inhibition; Q9Y253; recombinant Pol eta, fluorescent DNA replication assay; Potency, µM (titrated, usually from 114 µM), for inactives: top-dose activity change, negative = inhibition, usual class: inhibitors; hit rate 1.2% among 390,000; AID 588591; further: potency means the concentration at half of the fitted maximal effect; on the % scale 0 is the no-effect control and ±100 the full control effect
#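 Pol eta (10 nM) was preincubated with compounds for 15 min at room temperature, after which fluorescent replication substrate (50 nM final) was added to start the reaction. Fluorescence was read kinetically at 0 and 10 min.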
# WRN helicase inh = inhibitors of human WRN helicase | AID 651768 | Q14191 | WRN helicase unwinding, fluorescent forked duplex, kinetic | hit rate 0.46% among 360,000 | Potency, µM (titrated, usually from 114 µM), without a hit: top-dose activity change, negative = inhibition, actives largely listed as inhibitors; further: potency means the concentration at half of the fitted maximal effect; on the % scale 0 is the no-effect control and ±100 the full control effect; nearly all actives have a fitted effect of over 55% in size
# Target sequence (Q14191 whole entry, looked up): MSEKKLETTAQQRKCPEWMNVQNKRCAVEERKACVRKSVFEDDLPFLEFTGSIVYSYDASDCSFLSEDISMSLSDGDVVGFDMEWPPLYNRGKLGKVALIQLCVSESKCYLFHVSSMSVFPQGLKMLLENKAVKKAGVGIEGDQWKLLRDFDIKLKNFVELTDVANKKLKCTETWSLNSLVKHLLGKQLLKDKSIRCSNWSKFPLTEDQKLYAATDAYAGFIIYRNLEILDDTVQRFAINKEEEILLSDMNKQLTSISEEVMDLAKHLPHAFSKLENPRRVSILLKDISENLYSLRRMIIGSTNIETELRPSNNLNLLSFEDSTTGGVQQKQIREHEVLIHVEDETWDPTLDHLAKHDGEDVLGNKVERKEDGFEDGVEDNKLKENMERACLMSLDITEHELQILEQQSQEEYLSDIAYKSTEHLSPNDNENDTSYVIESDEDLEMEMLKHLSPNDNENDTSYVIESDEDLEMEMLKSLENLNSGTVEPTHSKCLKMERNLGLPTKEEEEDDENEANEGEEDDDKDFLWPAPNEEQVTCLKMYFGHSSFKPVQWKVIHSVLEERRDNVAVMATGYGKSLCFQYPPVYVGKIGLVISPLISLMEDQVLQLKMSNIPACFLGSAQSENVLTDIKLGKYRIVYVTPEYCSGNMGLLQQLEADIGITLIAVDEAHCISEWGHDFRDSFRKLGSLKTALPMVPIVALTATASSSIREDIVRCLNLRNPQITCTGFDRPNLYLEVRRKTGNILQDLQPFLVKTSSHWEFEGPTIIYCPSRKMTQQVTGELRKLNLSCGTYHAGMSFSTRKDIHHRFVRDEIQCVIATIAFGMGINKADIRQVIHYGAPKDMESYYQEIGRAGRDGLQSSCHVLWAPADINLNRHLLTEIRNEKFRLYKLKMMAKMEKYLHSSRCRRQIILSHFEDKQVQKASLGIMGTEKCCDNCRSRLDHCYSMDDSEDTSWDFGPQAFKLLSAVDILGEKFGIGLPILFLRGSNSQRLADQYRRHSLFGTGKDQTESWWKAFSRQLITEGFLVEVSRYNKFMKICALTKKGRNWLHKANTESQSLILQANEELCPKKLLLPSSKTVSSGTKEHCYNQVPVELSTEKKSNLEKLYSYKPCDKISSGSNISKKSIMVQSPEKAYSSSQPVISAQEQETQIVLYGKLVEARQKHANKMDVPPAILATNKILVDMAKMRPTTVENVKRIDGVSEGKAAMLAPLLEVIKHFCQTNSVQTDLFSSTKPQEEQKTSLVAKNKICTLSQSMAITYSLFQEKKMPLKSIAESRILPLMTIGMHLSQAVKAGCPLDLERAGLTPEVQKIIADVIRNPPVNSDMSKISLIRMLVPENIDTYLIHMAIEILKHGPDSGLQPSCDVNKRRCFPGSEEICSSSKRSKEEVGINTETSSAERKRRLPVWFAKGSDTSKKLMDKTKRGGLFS
#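 WRN at 20 nM final was preincubated with compound for 15 min at room temperature; reaction started with 100 nM forked duplex oligonucleotide carrying fluorophore and quencher plus 2 mM ATP (final). Unwinding followed kinetically by red fluorescence (ex 525/em 598 nm).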
# POLI inh = DNA polymerase iota (human) inhibition; Pol iota fluorescent replication assay, 10 min; Potency, µM (titrated, usually from 115 µM), without a hit: at the highest dose activity, negative = inhibition, hits mostly inhibitors; AID 588590; hit rate 1% among 390,000; further: potency means the concentration at half of the fitted maximal effect
#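 Pol iota at 10 nM preincubated 15 min with compounds at room temperature; reaction started with fluorescent substrate, 50 nM final. Fluorescence read kinetically at 0 and 10 min; buffer-only wells as negative control.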
# POLB inh = DNA polymerase beta (human) inhibition; Pol beta primer extension/strand displacement, fluorescence kinetic; Potency, µM (highest dose often 114 µM), inactives show at the top dose activity change, negative = inhibition, actives largely listed as inhibitors; hit rate 1.3% among 340,000; further: potency means the concentration at half of the fitted maximal effect; on the % scale 0 is the no-effect control and ±100 the full control effect
#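 Homogeneous kinetic assay of primer extension and strand displacement by 10 nM Pol beta, preincubated 15 min at room temperature with compound before 50 nM substrate (final) was added. Read at 0 and 10 min; four-parameter Hill fit.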
# * hit, by the source's call; ? = inconclusive; / = not tested or not shown; [ ] = remark or other dose. In the library only some 2.8% were active in any assay of this set; here they are far more common. Unless noted, the call rests on the fitted dose curve; in most records, active means well fitted curve in the direction sought with a large enough effect; inconclusive means small, poorly fitted or top-dose-only effect, or another doubt; inactive means no such curve, though single readings can be large; an effect the other way counts as inactive or inconclusive.
SMILES,Pol kappa inh,PI5P4Ka inh,Pol eta inh,WRN helicase inh,POLI inh,POLB inh
Cc1c(OCC(=O)NC(Cc2ccc(Cl)cc2)C(=O)O)ccc2c1oc(=O)c1ccccc12 (stereo not drawn),-17.4%,0.1,50.1µM*,0.4%[11.6 µM],4.7%,-0.2%
COc1ccc(OC)c(N(CC(=O)NN=C2CCN(C)CC2)S(=O)(=O)c2ccccc2)c1,-4.3%,6.0,-18.6%,4.7%,11.6%,7.7%
CCN(CC)CCCC(C)Nc1c2ccc(Cl)cc2nc2ccc(OC)cc12 (stereo not drawn),8.91µM*,/,?,/,7.94µM*,15.8µM*
CC(C)(C)C(=O)c1sc2nc(-c3cccs3)cc(C(F)(F)F)c2c1N,2.4%,/,-10.6%,100µM*,8.1%,3.4%
O=C(Cn1cnnn1)OCC(=O)c1ccc(Cl)s1,?,-66.2*,14.1µM*,-9.0%[11.6 µM],?,22.4µM*
Cc1nc(NC(=O)COC(=O)/C=C/c2ccco2)c(Cl)cc1Cl,70.8µM*,-29.5,28.2µM*,-1.2%[11.6 µM],31.6µM*,/
Cc1cc(C)c(S(=O)(=O)Nc2ccc(-c3ccc(N4CCCCC4)nn3)cc2)c(C)c1,-5.4%[60.1 µM],/,-16.4%,/,2.0%,-1.6%
O=C(O)CCCNc1cc(N2CCC3(CC2)OCCO3)c2noc3c2c1C(=O)c1ccccc1-3,/,/,/,/,/,11.2µM*
CCCN1Cc2cccc(C(=O)Nc3ccc4c(c3)OCO4)c2C1=O,-21.1%,-1.6,1.0%,-1.5%,11.8%,1.0%
O=[N+]([O-])c1ccc(Sc2ccncn2)c([N+](=O)[O-])c1,/,1.0,50.1µM*,?,/,/
COc1cc(C(Nc2ccccn2)c2ccc3ccc(C)nc3c2O)cc(OC)c1O (stereo not drawn),-15.3%,-58.4*,-16.8%,31.6µM*,11.8%,5.6%
O=C(OCc1ccccc1Cl)c1ccc(-c2nnn(Cc3ccccc3Cl)n2)cc1,-12.3%,/,-10.8%,/,-18.7%,-16.7%
COC(=O)c1ccc2c(c1)C(C)(C)C(/C=C/c1ccc(O)cc1)=[N+]2C,28.2µM*,/,16.5%,50.1µM*,25.1µM*,?
Cc1ccc(NC(=O)COC(=O)c2ccccc2OCC(=O)N(C)C)cc1,-11.9%,/,/,/,21.7%,/
O=C(O)c1ccc(CN2C(=O)CSC2=S)cc1,50.1µM*,/,-3.0%,-15.7%[57.1 µM],?,?
Cc1cc(NC(=O)c2ccc(S(=O)(=O)N3CCc4ccccc43)cc2)no1,-2.0%[60.1 µM],-24.0,-19.7%,-4.0%,?,50.1µM*
Oc1[nH]c(=S)sc1C=C1N=c2ccccc2=N1,-12.6%,-20.6,-15.0%,-18.3%,9.9%,16.2%
O=C(CSc1ccsc1[N+](=O)[O-])NCc1ccccc1,-24.7%,?,79.4µM*,0.8%[11.6 µM],?,?
Cc1cc(C)c2c(=O)[nH]c(SCC(=O)c3ccc(C)c(C)c3)nc2n1,-8.6%,3.4,-11.3%,-10.5%,81.9%,17.8µM*
COc1ccc(-c2nc(C)c(CCNC(=O)c3ccco3)s2)cc1,-8.0%[60.1 µM],/,-2.7%,/,-9.3%,15.5%
CC1CCc2c(sc3nnn(Cc4ccccc4Cl)c(=O)c23)C1 (stereo not drawn),-24.5%,/,-8.9%,/,-9.9%,-19.2%
S=C(NCc1ccccc1)NCc1ccco1,-14.7%,-28.3,9.3%,1.8%,-24.5%,26.9%
COc1cc(OC)c(NC(=O)CCc2c(C)nc3c4c(C)cc(C)nc4nn3c2C)cc1Cl,-10.0%,/,8.7%,/,-4.1%,19.4%
CCn1c(SCC(=O)c2ccc3c(c2)Cc2ccccc2-3)nnc1-c1ccc(N)cc1,6.3%,/,-5.1%,-5.9%,7.9%,-0.8%
[N-]=[N+]=NCCN1CCN(CCc2ccccc2)CCC1=O,2.0%,-2.6,-19.9%,-2.0%,50.1%,16.7%
SMILES,Pol kappa inh,PI5P4Ka inh,Pol eta inh,WRN helicase inh,POLI inh,POLB inh
CCOc1ccc2nc(SCC(=O)NC(=O)NCc3ccco3)sc2c1,0.0%,-3.6,-9.2%,-3.6%,0.3%,23.6%
COc1ccc2c(c1)CC/C(=C\Nc1ccc3c(c1)OCO3)C2=O,-12.7%,/,-11.1%,-15.8%[57.1 µM],?,-1.0%
COc1ccccc1C(=O)COC(=O)c1cc([N+](=O)[O-])ccc1N1CCOCC1,-2.3%,-1.4,-16.8%,0.4%,4.3%,/
COc1ccc(C(=O)N2CCC3(CC2)CCN(c2cccc(-c4ccccc4)c2)CC3)cc1,-5.5%[60.1 µM],/,/,/,/,/
CN1CCN(S(=O)(=O)c2ccc(CNC(=O)c3ccccc3)s2)CC1,0.2%,0.9,6.8%,5.6%,4.3%,33.0%
CN(Cc1ccco1)C(=O)CCc1nc2sc3c(c2c(=O)[nH]1)CCCC3,?,?,?,-23.0%,44.7µM*,7.7%
CCc1ccc(C(=O)c2cn(CC(=O)Nc3ccc(OC)cc3)c3cc4c(cc3c2=O)OCO4)cc1,-1.3%,/,-7.2%,/,26.8%,?
Cc1cccnc1NC(=O)CCNC(=O)c1ccccc1Cl,7.5%,3.9,-21.6%,-2.4%,22.3%,17.5%
O=C1CC(c2ccccc2)=NN1c1nc(-c2ccccc2)cs1,39.8µM*,?,-20.0%,0.3%[11.6 µM],20µM*,31.6µM*
CC(C)Oc1ccc(CNS(=O)(=O)c2ccc(-c3cc(C(F)(F)F)on3)s2)cc1,0.9%,/,-12.4%,/,16.1%,11.7%
COc1ccc(CN(C)CCCn2cnc3c(SC)ncnc32)cc1OC,/,-3.9,-7.8%,-7.5%,/,/
O=C(C[n+]1ccccc1)Nc1c(Cl)cc(Cl)cc1Cl,-11.3%,12.9,-11.9%,-1.7%,22.7%,8.91µM*
Cc1nc(SCC(=O)NC(=O)NCc2ccco2)nc(C)c1C,-14.3%,-22.5,-21.4%,-11.8%,?,17.8µM*
COCCn1c(N)c(C(=S)NC(=O)c2cccs2)c(=O)[nH]c1=O,9.3%,-82.0*,-6.0%,-6.5%,7.7%,6.6%
OC[C@@H]1CN(Cc2ccncc2)C[C@H](n2cnc3c(N4CCOCC4)ncnc32)O1,/,-1.2,/,-1.4%,/,/
COc1ccc(C(=O)Nc2nnc(CC(=O)N/N=C/c3ccc(O)cc3O)s2)cc1,/,/,/,/,/,5.01µM*
COc1ccc(OC)c(N/C(C)=C/C(=O)c2ccccc2)c1,-20.8%,-1.9,-8.2%,-17.7%,28.7%,-2.2%
COc1ccc(Cc2nc3ccc(S(=O)(=O)N4CCOCC4)cc3[nH]2)cc1,-7.7%,/,-1.1%,-4.5%,79.4µM*,23.5%
Cc1noc(Cn2c(=O)c3ccccc3n(CC(=O)Nc3cc(Cl)ccc3C)c2=O)n1,3.0%,/,-6.9%,/,20.6%,-3.7%
CC(C)CCc1noc(CN2CCN(c3ccc(Cl)cn3)CC2)n1,-24.2%,-0.5,-15.9%,9.6%,27.5%,29.6%
C(=C\c1ccc2ccccc2n1)/c1cccnc1,-0.4%,/,/,/,0.4%,/
Oc1cc2cc(-c3csc(-c4ccc(F)cc4)n3)cc3c2n1CCC3,-9.0%,/,/,/,28.5%,/
